From PubChem BioAssay AID1645851 (National Center for Advancing Translational Sciences (NCATS), 2021)
Values joined by “and” are separate entries in the source; they are usually repeats but may differ in a detail not shown here. Equal entries are not always repeated. Out of some 140,000 compounds screened, about 1,200 (0.86%) were called active. The sample holds actives, similar compounds and a random draw of the others, so the mix is not that of the screen. Values without a mark were called inactive. No stated cut-off is given here; in the data, active means activity change below about -25%; inactive means the rest.

molecular target: Inositol hexakisphosphate kinase 1 (Homo sapiens) (UniProt Q92551); assay: Primary qHTS assay for small molecule inhibitors of Inositol hexaphosphate kinase 1 (IP6K1); conditions: ADP-Glo luminescence, 2 h, hits give low values; further: series mostly up to about 58 µM
Description: Assay Provider: Huijun Wei, M.S., Ph.D. School of Medicine, Johns Hopkins University, Baltimore, MD Inositol hexakisphosphate kinases (IP6Ks) catalyze pyrophosphorylation of inositol hexakisphosphate (IP6) into inositol 5-diphospho-1,2,3,4,6-pentakisphosphate (IP7), which is involved in numerous areas of cell physiology including glucose homeostasis, blood coagulation and neurological development. Inhibition of IP6Ks may be effective for the treatment of Type II diabetes, thrombosis, and psychiatric disorders. We performed a quantitative high throughput screen (qHTS) of 158,410 compounds for IP6K1 inhibitors using ankinase activity ADP-Glo Max assay. […] Medicinal chemistry SAR efforts in three chemical series identified potent IP6K1 inhibitors, which were further validated in an orthogonal LC-MS IP7 analysis.
PROTOCOL TABLE SEQUENCE No. (e.g., 1, 2, 3, etc.); […] (e.g., Cells, Incubation, Reagent, etc.); VALUE and DESCRIPTION. 1. Reagent, 3 uL of 1.3 mM ATP and 130 uM IP6 mixture in assay buffer was dispensed to a white, 1536-well assay plate. 2. Compound, 23 nL of compounds of the top two doses (57.5 uM and 19.1 uM final concentration) of the libraries were dispensed into the mixture using the Kalypsis pintool. 3. Reagent, 1 uL of 2.4 uM IP6K1 was dispensed to the assay plates. 4. Incubation, 2 hr incubation at room temperature. 5. Reagent, 2 uL of ADP-Glo reagent was added to the wells. 6. Incubation, 1 hr incubation at room temperature. 7. Reagent, 4 uL or ADP-Glo substate was added to the wells. 8. Incubation, 45 min incubation at room temperature. 9. Detection, luminescence signal was detected using the ViewLux microplate imager (PerkinElmer).
On the % scale 0 is the no-effect control and ±100 the full control effect.

Chain of Inositol hexakisphosphate kinase 1 (Homo sapiens) (Q92551 whole entry, looked up): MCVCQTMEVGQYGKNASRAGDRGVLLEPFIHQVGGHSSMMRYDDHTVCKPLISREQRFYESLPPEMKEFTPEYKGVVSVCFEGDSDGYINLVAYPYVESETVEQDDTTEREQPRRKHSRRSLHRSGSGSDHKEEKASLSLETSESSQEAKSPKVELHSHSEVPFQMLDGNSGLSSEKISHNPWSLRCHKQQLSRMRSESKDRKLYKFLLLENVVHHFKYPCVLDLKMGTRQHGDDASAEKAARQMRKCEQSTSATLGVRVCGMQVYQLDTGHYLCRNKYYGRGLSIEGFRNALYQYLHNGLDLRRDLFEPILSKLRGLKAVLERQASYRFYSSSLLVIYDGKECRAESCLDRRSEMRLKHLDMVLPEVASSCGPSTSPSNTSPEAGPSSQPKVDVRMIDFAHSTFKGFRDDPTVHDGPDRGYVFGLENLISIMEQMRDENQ

Compound	activity change
COc1ccc(C2Cn3nnc(C(=O)N4CCN(C(=O)c5ccc(C)cc5C)CC4)c3CO2)cc1 (configuration not stated)	-25.2% (active)
Cc1ccc(C)c(NC(=O)C2CCCN(S(=O)(=O)c3cn(C)cn3)C2)c1 (configuration not stated)	5.66%
CNC(=O)[C@@H]1C[C@@H](n2cc(CNC(=O)Nc3cccc(Cl)c3C)nn2)CN1	11.8%
Cc1ccc(-c2ccc3nnc(CNC(=O)c4ccccn4)n3n2)cc1	-2.05%
CN(C)C(=O)c1ccc2oc(-c3ccnc(Cl)c3)nc2c1	-35.6% (active)
CC(C)Cn1c(=O)c(C(=O)NCc2ccc(F)cc2)nc2cccnc21	8.42%
COc1ccc(OC2CN(CC3CCCCC3)C2)cc1	-18%
COC(=O)[C@H](NC(=O)C1=C[C@@H](NC(=O)CS(=O)(=O)c2ccccc2)[C@@H](O)[C@H](O)C1)C(C)C	22%
O=C(c1ccccc1)N1CCNc2cnc(Nc3cccc(C(F)(F)F)c3)nc2C1	4.76%
Cc1ccc(Cl)cc1NC(=O)CN1C(=O)NC(c2ccc(Cl)cc2)C2=C1COC2=O (configuration not stated)	-3.73%
CN(c1ccccc1)c1cc(=O)c2ccnc(Nc3cccc([S+](C)(=O)[O-])c3)c2o1	-11.6%
CCOC(=O)c1cc(-c2ccc(OC)c(S(=O)(=O)Nc3ccc(OC)cc3OC)c2)on1	1.78%
CCn1nc(CNC(=O)C2CCC(=O)N(C3CCCC3)C2)c2ccccc21 (configuration not stated)	-2.6%
O=C(NCc1ccc(F)c(F)c1)C1CCCN(Cc2cccc(-c3cccs3)c2)C1 (configuration not stated)	0.462%
CN(C)[C@@H]1C(=O)C(C(N)=O)=C(O)[C@@]2(O)C(=O)C3=C(O)c4c(O)ccc(Cl)c4[C@@H](O)[C@H]3C[C@@H]12	-40.7% (active)
CN(c1ccccc1)c1cc(=O)c2ccnc(NC3CCOCC3)c2o1	-36.2% (active)
C[C@H]1[C@@H]2[C@@H](O)C([C@H](C)C(=O)NC3CCCC3)CC[C@@]2(C)CC[C@@H]1NC(=O)c1ccc(C#N)cc1 (some centres not stated)	8.22%
O=C(c1ccc(Cl)cc1)N1CCCC(n2cc(-c3nc(-c4ccccc4)no3)nn2)C1 (configuration not stated)	5.18%
O=C(Nc1cccc(-c2nc3ccccc3o2)c1)c1cccc(Br)c1	18.7%
CCOc1cccc(CC(=O)N2CCc3c([nH]c4ccccc34)C2c2ccc(F)cc2)c1OCC (configuration not stated)	2.13%
O=C(NCc1ccco1)C1c2ccccc2C(=O)N(C2CCCC2)C12CCCCC2 (configuration not stated)	-8.07%

Compound	activity change
CC(C)CCNC(=O)c1cnc2c(c1)N(Cc1ccccc1)CCC2	3.22%
O=Cc1cccc(-c2cc(F)cc(F)c2)c1	-5.81%
O=C(Nc1cccnc1)[C@@H]1C[C@@H](c2ccc(F)cc2)N([S+](=O)([O-])c2ccccc2)C1	19.9%
Cc1cn2nc(C(=O)Nc3cc(F)cc(F)c3)cc2c(N(C)Cc2ccccc2)n1	-5.8%
COC[C@H]1C[C@@H](NC(=O)c2ccc(C#N)cc2)[C@H](O)[C@@H]1O	-1.35%
CCOC(=O)c1ccc(NC(=O)c2csc3c2CCCCC3)cc1	3.62%
CCOC(=O)c1ccc(NC(=O)c2c(NCc3cccc(OC)c3)sc3c2CCC3)cc1	8.31%
Cc1ccc(SCC(=O)Nc2ccc3oc(-c4ccccc4C)nc3c2)cc1	18.6%
COc1ccc2ncc3c(-c4ccc(C)c(C)c4)nn(CC(=O)NC4CCCC4)c3c2c1	-25.8% (active)
CCOC(=O)c1cc2c(=O)n3ccccc3nc2n(Cc2ccco2)c1=NC(=O)c1ccc(F)cc1	-40.8% (active)
O=c1cc(-c2ccccn2)oc2c(-c3ccccc3F)nccc12	-14.4%
CC(=O)Nc1cccc(C(=O)N2CCCN(c3cc(-c4ccc(Br)cc4)[nH]n3)CC2)c1	-10.1%
Cc1cccc(C)c1-c1nc(C(=O)N2CCN(c3ncccn3)CC2)n2ccccc12	8.82% and 13.4%
CCn1c2ccccc2c2cc(CN3CCN(Cc4cccc(Cl)c4)CC3)ccc21	-4.05%
CC1=C(C(=O)Nc2ccccc2Cl)C(c2cccs2)n2ncnc2N1 (configuration not stated)	-26.4% (active)
Cc1cc(C(=O)N2CCC3(CCCNC3=O)C2)ccc1N1CCOCC1 (configuration not stated)	11%
CCOC(=O)[C@@H]1[C@@H](O)C(=O)N(Cc2ccccc2)C12CCN(C(=O)c1cc3ccccc3s1)CC2	14.8%
COC(=O)NC1CCCN(c2ccc3nnc(-c4ccccc4)n3n2)C1 (configuration not stated)	-6.13%
COc1ccc(CNC(=O)[C@@H](C)C2CC[C@@]3(C)CC[C@H](NC(=O)c4ccc(C#N)cc4)[C@@H](C)[C@@H]3[C@H]2O)cc1 (some centres not stated)	-11.9%
Cc1ccc(NC(=O)c2cc(S(=O)(=O)NCCC3=CCCCC3)ccc2F)cc1C	-26.3% (active)
CCOC(=O)c1ccc(NC(=O)c2c(NCc3cccs3)sc3c2CCCC3)cc1	-31.3% (active)
